# Data reported in PubChem BioAssay (NCATS).
# Records with an inconclusive call do not appear. Activity calls are given as the source filed them. Unless noted, calls come from the whole dose curve; as a rule, active = well fitted curve in the direction sought with a large enough effect; inconclusive = small, poorly fitted or top-dose-only effect, or another doubt; inactive = no such curve, though single readings can be large; an effect the other way counts as inactive or inconclusive.
# Columns and labels:
# [1] = target: Cytochrome P450 2C9 (Homo sapiens) (UniProt P11712); test: Cytochrome P450 family 2 subfamily C member 9 (CYP2C9) small molecule antagonists: luciferase biochemical (cell-free) qHTS assay (AID 1645842; active = well fitted curve in the direction sought with a large enough effect in the repeat runs; an effect the other way counts as inactive or inconclusive; note: potency is the fitted concentration of half-maximal effect; nearly all actives have a fitted effect of over 55% in size)
# Cytochrome P450 2C9 (Homo sapiens), sequence (P11712 whole entry, looked up): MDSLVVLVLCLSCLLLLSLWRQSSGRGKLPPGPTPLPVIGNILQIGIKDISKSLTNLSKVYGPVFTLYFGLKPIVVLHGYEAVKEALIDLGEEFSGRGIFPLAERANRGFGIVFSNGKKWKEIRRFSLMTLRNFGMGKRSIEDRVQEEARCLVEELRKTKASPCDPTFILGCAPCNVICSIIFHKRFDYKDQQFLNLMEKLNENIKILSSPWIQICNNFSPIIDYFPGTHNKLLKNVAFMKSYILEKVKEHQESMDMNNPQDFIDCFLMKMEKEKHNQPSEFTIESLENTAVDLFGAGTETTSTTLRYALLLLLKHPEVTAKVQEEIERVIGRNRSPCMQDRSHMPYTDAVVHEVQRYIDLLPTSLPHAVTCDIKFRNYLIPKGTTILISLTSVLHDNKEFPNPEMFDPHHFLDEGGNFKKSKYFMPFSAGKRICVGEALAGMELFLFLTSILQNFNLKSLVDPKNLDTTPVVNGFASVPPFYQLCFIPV
# In short: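 Luminescence, after 20 min with luciferin detection reagent, reflected CYP2C9 turnover during a 1 h NADPH-driven reaction at 37C. Enzyme-substrate mix contained 0.4% bovine serum albumin and was preincubated with compound 10 min at room temperature.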
# [2] = target: N-terminal Xaa-Pro-Lys N-methyltransferase 1 (Homo sapiens) (UniProt Q9BV86); test: Confirmatory qHTS for Inhibitors of N-terminal methyltransferase 1 (NTMT1): MTaseGlo Assay (AID 1645874); note: nearly all actives have a fitted effect of over 65% in size; note: potency is the fitted concentration of half-maximal effect
# N-terminal Xaa-Pro-Lys N-methyltransferase 1 (Homo sapiens), sequence (Q9BV86 whole entry, looked up): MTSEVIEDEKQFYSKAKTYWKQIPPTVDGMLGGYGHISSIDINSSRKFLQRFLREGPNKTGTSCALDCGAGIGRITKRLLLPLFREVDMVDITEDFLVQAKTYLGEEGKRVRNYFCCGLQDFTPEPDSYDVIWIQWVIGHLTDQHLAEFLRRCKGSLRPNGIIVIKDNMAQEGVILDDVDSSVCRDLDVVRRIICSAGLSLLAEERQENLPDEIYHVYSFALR
# In short: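 qHTS format: NTMT1 125 nM, SAM 100 uM, peptide SPKRIA 1 uM final; 15 min compound preincubation, 30 min reaction at room temperature. MTase-Glo luminescence.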
# [3] = target: Rap guanine nucleotide exchange factor 3 (Homo sapiens) (UniProt O95398); test: Confirmatory qHTS for antagonist of cAMP-regulated guanine nucleotide exchange factor 3 (EPAC1) (AID 1645880); note: potency is the fitted concentration of half-maximal effect; nearly all actives have a fitted effect of over 55% in size
# Rap guanine nucleotide exchange factor 3 (Homo sapiens), sequence (O95398 whole entry, looked up): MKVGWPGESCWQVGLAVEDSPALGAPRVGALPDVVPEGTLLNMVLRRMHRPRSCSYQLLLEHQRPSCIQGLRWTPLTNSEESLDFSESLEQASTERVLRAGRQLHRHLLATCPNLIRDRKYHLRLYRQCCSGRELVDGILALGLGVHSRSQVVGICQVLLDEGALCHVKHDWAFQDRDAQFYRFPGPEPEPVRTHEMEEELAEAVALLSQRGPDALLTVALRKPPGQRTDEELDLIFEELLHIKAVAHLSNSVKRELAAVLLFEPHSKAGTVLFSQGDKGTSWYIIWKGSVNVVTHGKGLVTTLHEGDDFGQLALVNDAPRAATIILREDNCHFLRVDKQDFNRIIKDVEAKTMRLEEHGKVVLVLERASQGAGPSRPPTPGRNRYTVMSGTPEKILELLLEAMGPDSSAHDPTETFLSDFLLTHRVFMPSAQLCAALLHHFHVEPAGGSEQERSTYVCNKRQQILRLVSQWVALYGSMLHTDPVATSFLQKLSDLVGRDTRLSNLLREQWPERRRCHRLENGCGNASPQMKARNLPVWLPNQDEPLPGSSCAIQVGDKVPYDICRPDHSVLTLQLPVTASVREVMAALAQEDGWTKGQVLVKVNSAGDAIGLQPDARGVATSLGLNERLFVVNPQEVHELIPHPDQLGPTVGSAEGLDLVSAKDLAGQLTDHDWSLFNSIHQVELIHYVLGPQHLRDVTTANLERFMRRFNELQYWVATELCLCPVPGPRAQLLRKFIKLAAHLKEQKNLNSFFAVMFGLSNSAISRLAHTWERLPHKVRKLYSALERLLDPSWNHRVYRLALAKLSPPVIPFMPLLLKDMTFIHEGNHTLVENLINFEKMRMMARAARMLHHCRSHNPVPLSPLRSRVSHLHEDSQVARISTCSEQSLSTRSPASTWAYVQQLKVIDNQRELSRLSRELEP
# In short: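 Nucleotide exchange uses 100 nM EPAC1, 250 nM RAP1B-BODIPY-GDP and 50 uM GDP, with compounds in a concentration-titration series. After 5 min at room temperature, fluorescence (480 nm ex/540 nm em) is read every 5 min for 30 min. Data are normalized to control ATA and DMSO.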
# [4] = target: Rap guanine nucleotide exchange factor 3 (Homo sapiens) (UniProt O95398); test: Confirmatory qHTS for agonist of cAMP-regulated guanine nucleotide exchange factor 3 (EPAC1) (AID 1645881);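 note: EPAC1 catalysed release of BODIPY-GDP from Rap1B seen as fluorescence loss; nearly all actives have a fitted effect of over 75% in size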
# [5] = target: Rap guanine nucleotide exchange factor 4 (Homo sapiens) (UniProt Q8WZA2); test: Confirmatory qHTS for agonist of cAMP-regulated guanine nucleotide exchange factor 4 (EPAC2) (AID 1645884);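 note: nucleotide exchange releases bodipy-GDP from Rap1 and this lowers its fluorescence; nearly all actives have a fitted effect of over 65% in size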
# Rap guanine nucleotide exchange factor 4 (Homo sapiens), sequence (Q8WZA2 whole entry, looked up): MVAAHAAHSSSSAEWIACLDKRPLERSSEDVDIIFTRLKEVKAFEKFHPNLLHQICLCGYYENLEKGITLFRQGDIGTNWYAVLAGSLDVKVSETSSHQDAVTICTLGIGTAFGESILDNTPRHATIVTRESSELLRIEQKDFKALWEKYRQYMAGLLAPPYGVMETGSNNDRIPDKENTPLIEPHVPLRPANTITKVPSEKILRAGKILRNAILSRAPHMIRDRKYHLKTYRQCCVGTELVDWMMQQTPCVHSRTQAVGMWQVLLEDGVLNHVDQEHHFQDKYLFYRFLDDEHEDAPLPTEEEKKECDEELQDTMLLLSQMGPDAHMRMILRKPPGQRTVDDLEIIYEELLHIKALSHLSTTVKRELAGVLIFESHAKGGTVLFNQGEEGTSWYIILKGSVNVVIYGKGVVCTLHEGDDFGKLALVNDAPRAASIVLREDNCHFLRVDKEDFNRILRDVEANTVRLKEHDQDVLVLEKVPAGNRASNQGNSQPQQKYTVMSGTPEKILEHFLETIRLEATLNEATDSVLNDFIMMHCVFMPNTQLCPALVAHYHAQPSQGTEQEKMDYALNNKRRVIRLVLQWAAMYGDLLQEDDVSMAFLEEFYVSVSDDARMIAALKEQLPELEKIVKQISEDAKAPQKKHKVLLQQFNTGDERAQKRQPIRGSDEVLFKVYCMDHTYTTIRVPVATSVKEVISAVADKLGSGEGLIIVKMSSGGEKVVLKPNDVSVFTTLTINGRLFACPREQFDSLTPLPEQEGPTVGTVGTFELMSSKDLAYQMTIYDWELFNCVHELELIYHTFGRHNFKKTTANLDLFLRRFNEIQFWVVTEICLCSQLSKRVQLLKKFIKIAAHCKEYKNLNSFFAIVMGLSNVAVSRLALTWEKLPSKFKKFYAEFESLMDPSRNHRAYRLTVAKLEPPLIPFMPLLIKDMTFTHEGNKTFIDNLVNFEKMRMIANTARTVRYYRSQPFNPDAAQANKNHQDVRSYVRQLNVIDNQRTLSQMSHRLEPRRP
# [6] = target: Rap guanine nucleotide exchange factor 4 (Homo sapiens) (UniProt Q8WZA2); test: Confirmatory qHTS for antagonist of cAMP-regulated guanine nucleotide exchange factor 4 (EPAC2) (AID 1645885); note: nearly all actives have a fitted effect of over 25% in size
# [7] = target: Rap guanine nucleotide exchange factor 3 (Homo sapiens) (UniProt O95398); test: Counterscreen qHTS for antagonist of cAMP-regulated guanine nucleotide exchange factor 3 (EPAC1) (AID 1645888);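 note: fluorescence loss as bound BODIPY-GDP is released from Rap1B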
# In short: (§1)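 Rap1B–BODIPY-GDP (250 nM) with 50 uM GDP; compounds pin-transferred to 9.74 nM–152 uM final (activator) or from 7.32 nM upwards (inhibitor). Fluorescence Ex/Em 480/540 nm read at 5 and 30 min, then after adding cAMP or buffer, at room temperature.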
# [8] = target: Rap guanine nucleotide exchange factor 3 (Homo sapiens) (UniProt O95398); test: Counterscreen qHTS for agonist of cAMP-regulated guanine nucleotide exchange factor 3 (EPAC1) (AID 1645889); note: nearly all actives have a fitted effect of over 40% in size
# In short: as §1
# [9] = Primary qHTS for inhibitors of nuclear receptor binding SET domain protein 2 (NSD2) in an isogenic RCH-ACV NSD2 p.E1099K mutant (9B) (AID 1645876); note: potency is the fitted concentration of half-maximal effect; nearly all actives have a fitted effect of over 70% in size
# [10] = Primary qHTS for inhibitors of nuclear receptor binding SET domain protein 2 (NSD2) in an RCH-ACV wild type WT cells (2C) (AID 1645877); note: potency is the fitted concentration of half-maximal effect; nearly all actives have a fitted effect of over 70% in size
smiles,measurement,setting,value
COc1ccc(-c2cn3cccnc3n2)cc1NC(=O)COc1ccccc1,Potency,[1],4.77 µM (active)
O=C(Nc1noc2ccccc12)c1c(F)cccc1F,Potency,[2],inactive
CC(C)c1ccc(-n2ncc3c(=O)n(CC(=O)Nc4cc(F)ccc4Cl)cnc32)cc1,Potency,[1],3.79 µM (active)
CC(=O)c1ccc(NC(=O)Cn2cc(S(=O)(=O)Cc3ccccc3Cl)c3ccccc32)cc1,Potency,[1],1.69 µM (active)
CCc1ccc(C2=CC(c3c(F)cccc3Cl)n3c(nc4ccccc43)N2)cc1 (centres undefined),Potency,[1],5.35 µM (active)
CC(NC(=O)C(=O)Nc1c2c(nn1-c1ccccc1)CSC2)c1ccccc1 (centres undefined),Potency,[1],3.38 µM (active)
COc1ccc(C(=O)NC(c2ccccc2Cl)c2cc(Cl)c3cccnc3c2O)cc1 (centres undefined),Potency,[1],6.01 µM (active)
CC(C)(C)c1ccc(-c2nc(SCC(=O)Nc3ccc(Cl)cc3)[nH]c(=O)c2C#N)cc1,Potency,[1],3.01 µM (active)
same,Potency,[3],84.9 µM (active)
same,Potency,[4],inactive
same,Potency,[5],inactive
same,Potency,[6],inactive
same,Potency,[7],inactive
same,Potency,[8],inactive
COC(=O)c1ccc(NC(=O)CSc2nc3ccc(OC)cc3[nH]2)cc1,Potency,[2],inactive
COc1cc2nc(N3CCOCC3)nc(NC(C)C)c2cc1OC,Potency,[2],34.5 µM (active)
Cc1ccc2nc(-c3ccc(O)cc3)c(Nc3ccc(Cl)cc3)n2c1,Potency,[2],inactive
Cc1cc(C(=O)Nc2nc3cccc(Cl)c3n2C2CCCCN(C(=O)/C=C/CN(C)C)C2)ccn1 (centres undefined),Potency,[9],6.51 µM (active)
same,Potency,[10],6.51 µM (active)
